Only a selection was taken, and hits are over-represented in it overall.
Shiga toxin inh: inhibitors of Shiga toxin in Vero cells; inhibition, % at 38.7 µM; actives 9.2% (n = 290,000); Vero cells, Shiga toxin protein synthesis inhibition reporter; in the data active means inhibition mostly above about 28%, no sharp cut-off; inactive means mostly below about 43%; further: 0% is about no effect
Cycloheximide cs: affects cycloheximide protein synthesis inhibition readout, counter-screen; cell reporter, cycloheximide protein synthesis inhibition counterscreen; max response, %; actives 12% (n = 300,000); AID 2314; in the data active means max response mostly above about 13%, no sharp cut-off; inactive means mostly below about 14%; further: read at 38.3 µM for the half of the compounds with a filed dose; 0% is about no effect
Giardia FBPA inh: Giardia lamblia aldolase inhibition; Potency, µM (highest dose often 59.6 µM), for the others: at the highest dose activity, negative = inhibition, most hits filed as inhibitors; A8B2U2; AID 2451; actives 0.71% (n = 290,000); purified Giardia FBPA; further: potency means the concentration at half of the fitted maximal effect; on the % scale 0 is the no-effect control and ±100 the full control effect; nearly all actives have a fitted effect of over 55% in size
Target sequence (A8B2U2 whole entry, looked up): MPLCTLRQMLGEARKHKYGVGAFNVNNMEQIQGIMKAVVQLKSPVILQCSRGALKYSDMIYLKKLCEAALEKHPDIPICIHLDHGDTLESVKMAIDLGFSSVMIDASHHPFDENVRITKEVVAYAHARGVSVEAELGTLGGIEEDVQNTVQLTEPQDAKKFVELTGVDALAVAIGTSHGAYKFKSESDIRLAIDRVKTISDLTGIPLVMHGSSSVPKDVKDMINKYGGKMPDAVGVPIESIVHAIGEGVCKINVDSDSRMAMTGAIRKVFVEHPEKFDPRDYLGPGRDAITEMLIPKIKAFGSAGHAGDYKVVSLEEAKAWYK
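40 nM FBPA preincubated 10 min at RT with compound (up to 57.5 uM final), then substrate plus GAPDH/TPI/NAD/arsenate coupling and diaphorase/resazurin added. Fluorescence read after 20 min at RT, 525/598 nm.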
Sm TGR inh: blocks Schistosoma mansoni thioredoxin glutathione reductase | Q962Y6 | purified TGR, DTNB reduction, TNB absorbance 405 nm | Potency, µM (doses to about 114 µM), for the others: at the highest dose activity change, negative = inhibition, most hits filed as inhibitors | actives 3% (n = 360,000) | AID 485364; further: potency means the concentration at half of the fitted maximal effect; on the % scale 0 is the no-effect control and ±100 the full control effect; nearly all actives have a fitted effect of over 60% in size
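First, TGR (20 nM dispensed) and NADPH were mixed with compound. Second, a 15 min room-temperature incubation followed. Third, further NADPH and then DTNB were added to start the reaction. Finally, TNB absorbance was monitored kinetically.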
LmPK inh: LmPK (Leishmania mexicana) enzyme inhibition | Q27686 | purified LmPK, Kinase-Glo ATP luminescence, 1 h | actives 0.37% (n = 290,000) | Potency, µM (highest dose often 57.5 µM), without a hit: at the highest dose activity change, negative = inhibition, hits mostly inhibitors; further: potency means the concentration at half of the fitted maximal effect; on the % scale 0 is the no-effect control and ±100 the full control effect
Target sequence (Q27686 whole entry, looked up): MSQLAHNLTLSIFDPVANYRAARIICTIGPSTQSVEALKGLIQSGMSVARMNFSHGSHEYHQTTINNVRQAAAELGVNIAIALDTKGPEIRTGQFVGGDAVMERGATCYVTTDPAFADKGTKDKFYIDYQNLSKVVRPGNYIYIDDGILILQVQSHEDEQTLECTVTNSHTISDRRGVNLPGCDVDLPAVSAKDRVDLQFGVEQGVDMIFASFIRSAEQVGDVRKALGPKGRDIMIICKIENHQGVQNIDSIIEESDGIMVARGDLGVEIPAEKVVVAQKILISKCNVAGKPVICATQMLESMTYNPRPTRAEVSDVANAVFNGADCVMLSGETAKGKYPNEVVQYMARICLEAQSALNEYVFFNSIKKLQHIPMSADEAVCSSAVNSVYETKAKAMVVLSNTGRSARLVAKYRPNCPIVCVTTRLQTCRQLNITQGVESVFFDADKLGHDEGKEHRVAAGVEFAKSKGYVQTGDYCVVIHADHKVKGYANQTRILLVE
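Purified LmPK (0.1 nM) with 0.5 mM PEP and 0.1 mM ADP in imidazole buffer pH 7.2 with MgCl2/KCl, 1 h at room temperature. ATP formed was read by luciferase luminescence and normalized to no-enzyme and uninhibited controls.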
Tb PYK inh: T. brucei pyruvate kinase inhibition; actives 0.12% (n = 410,000); Q57TT1; Potency, µM (doses to about 76.8 µM), inactives show at the highest dose activity, negative = inhibition, hits mostly inhibitors; TbPYK enzyme, Kinase-Glo Plus ATP luminescence, 45 min; further: potency means the concentration at half of the fitted maximal effect; on the % scale 0 is the no-effect control and ±100 the full control effect; nearly all actives have a fitted effect of over 50% in size
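In this concentration-response screen, enzyme-free wells defined baseline while DMSO plates tracked drift. Each reaction combined TbPYK, substrate, compound and 130 uM ADP for 45 min at room temperature. Kinase-Glo Plus luminescence gave the signal.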
* = called active by the depositor; u = inconclusive; x = no result given; + = active, no number; ! = a repeat was not active; [ ] = dose if it differs, or a comment. Unless noted, the call rests on the fitted dose curve; in most records, active means well fitted curve in the direction sought with a large enough effect; inconclusive means small, poorly fitted or top-dose-only effect, or another doubt; inactive means no such curve, though single readings can be large; an effect the other way counts as inactive or inconclusive.

SMILES | Shiga toxin inh | Cycloheximide cs | Giardia FBPA inh | Sm TGR inh | LmPK inh | Tb PYK inh
CC(=O)Nc1ccc2nc(NC(=O)COc3ccc(C)cc3)sc2c1 | 23.2 | 11.3 | 2.9% | 0.3% | -0.4% | 2.6%
O=C(O)c1cccc(NC(=S)NC(NC(=O)c2cccc([N+](=O)[O-])c2)C(Cl)(Cl)Cl)c1 (stereo not drawn) | 21.5 | 11.0* | 3.2% | -7.2% | -0.1% | -12.7%
CCc1ccc(CNC(=O)C2CC(=O)N(C3CCCC3)C2)cc1 (stereo not drawn) | -9.0 | -7.2 | -3.9% | 4.3% | 4.1% | 0.0%
O=C(Cn1nnc2ccccc21)NNC(=S)NC1CCCCC1 | 27.2 | 8.3 | 9.6% | -2.4% | -0.4% | -15.1%
CN(C(=O)c1cccnc1)c1nnc(-c2cnccn2)s1 | 45.1 | 26.8* | 9.1% | 20.9% | -1.9% | -1.1%
Nc1ccc(-c2cnc[nH]2)cc1[N+](=O)[O-] | 26.3 | 12.3* | -7.3% | 0.5% | -5.0% | -3.7%
Cc1cc(NC(=O)N2CCC(CN3CCCCCC3)CC2)ccc1Br | x | x | x | -28.5% | x | -4.3%
O=C(c1ccc(Cl)cc1)N1CCC(c2ccncc2)CC1 | x | x | x | 1.1% | x | 0.1%
O=C(NCc1ccco1)c1cnccn1 | 11.6 | 4.6 | -16.8% | u | 22.4% | 2.2%
Cc1ccc(/C=N/NC(=O)c2csc(C)c2)o1 | + | 22.8* | -0.4% | -34.6% | -0.7% | -0.8%
O=C1CSC(=S)N1/N=C/c1cc(Br)ccc1O | -3.2 | -4.3 | 17.3% | 7.94µM* | u | x
O=C(N1CCc2ccc(S(=O)(=O)N3CCN(S(=O)(=O)c4ccc5c(c4)OCCO5)CC3)cc2C1)C(F)(F)F | 6.4 | 7.7 | x | x | x | x
O=C(O)/C=C/C(=O)N(CC1CCCO1)C1CC(=O)N(c2c(Cl)cccc2Cl)C1=O (stereo not drawn) | 22.7 | 2.3 | -1.1% | 39.8µM* | 15.5% | 2.5%
CCCN(CCC)CCCNC(=O)Cn1cnc2onc(-c3ccc(F)cc3)c2c1=O | x | x | x | 1.4% | x | -2.0%
CCOc1ccc(OCC)c(NC(=O)Cn2ncc3c4ccccc4n(Cc4ccccc4)c3c2=O)c1 | x | x | x | -4.6% | x | -0.9%
O=C(Nc1cc2c(cc1Br)OCCO2)c1ccco1 | + | 39.7* | -0.6% | -21.4% | -8.5% | -21.5%
CC(=O)c1ccc(C2CC34CNS(=O)(=O)C3CC2O4)cc1 (stereo not drawn) | -2.8 | 7.8 | 1.5% | x | x | x
CCC(CC)C(=O)Nc1ccc(Nc2ccccc2)cc1 | 28.1 | 18.8* | 0.0% | -11.3% | 3.0% | -7.4%
Cn1c(SCc2nnc(-c3ccc(F)cc3)o2)nnc1C1COc2ccccc2O1 (stereo not drawn) | 7.6 | 4.2 | 1.0% | 3.4% | 2.9% | -7.1%
CCOC(=O)N1CCC(=NNc2nc(C)cc(=O)[nH]2)CC1 | 41.9* | 2.1 | -28.5% | 4.7% | 1.9% | 0.9%
COc1cc(N)c(Cl)cc1C(=O)N[C@H]1CCN(CCCOc2ccc(F)cc2)C[C@@H]1OC | x | x | -4.1% | x | x | x
CCO/C=C1\C(=O)N(c2ccccc2)C(=O)c2ccccc21 | 69.4* | 40.4* | 13.8% | -3.5% | 4.9% | -2.1%
c1ccc(-n2ncc3c(NCc4ccccn4)ncnc32)cc1 | 73.6* | 30.3* | -4.8% | -16.8% | 1.9% | -11.2%
CC(=O)Nc1nnc(SCc2cccc(F)c2)s1 | 20.8* | 13.4 | 5.8% | -1.9% | -3.1% | -1.8%
COCCNC(=O)C(=O)N/N=C(\C)CC(=O)Nc1cccc(C(F)(F)F)c1 | 20.5 | 13.3 | -12.9% | -6.6% | 7.0% | -0.8%
SMILES | Shiga toxin inh | Cycloheximide cs | Giardia FBPA inh | Sm TGR inh | LmPK inh | Tb PYK inh
CCN(CC(=O)Nc1ccc2c(c1)OCCO2)C(=O)/C=C/c1ccccc1 | 46.5 | 36.5* | 0.3% | 6.9% | 9.7% | -2.3%
Cc1ccc(N=C2NC(=O)/C(=C/c3cccs3)S2)cc1C | 11.1 | 7.3 | 7.7% | -11.1% | 0.0% | 3.8%
CCOc1cc(CNc2ccc(O)cc2)ccc1OCc1ccc(Cl)cc1 | x | x | x | 44.7µM* | x | -27.8%
CCOC(=O)CSc1nc2c(sc3ccc([N+](=O)[O-])cc32)c(=O)n1Cc1ccco1 | 42.6* | 31.6* | 3.0% | u | -1.3% | 8.3%
COc1ccccc1CNS(=O)(=O)c1ccc2c(c1)CC(C)N2C(C)=O (stereo not drawn) | x | x | x | -0.2% | x | -2.4%
Cc1cc(CNC(=O)c2cc(COc3c(F)cccc3F)on2)nn1C | -14.2 | 1.5 | 1.6% | -3.0% | -0.7% | -6.9%
Cc1ccc2oc(=O)c3cnn(CC(=O)N(CCC(C)C)Cc4ccco4)c3c2c1 | -23.0 | -7.0 | 8.5% | -2.1% | -0.1% | -1.1%
Clc1ccccc1-c1ccc2ncnc(NC3CCNCC3)c2c1 | x | x | 3.2% | x | x | x
C=C(C)C1(O)OC(=O)C=C1OC (stereo not drawn) | 14.2 | 8.5* | 0.3% | 6.31µM* | 2.2% | -7.4%
Cc1nn(-c2ccc(N3CCCCC3)nn2)c(C)c1CCC(=O)Nc1ccc(F)cc1 | 55.4* | 33.7* | x | 2.1% | 11.0% | 4.2%
CC(=O)c1ccc(Nc2ccc(-c3ccccc3F)nn2)cc1 | 91.7 | 42.8* | -28.3% | u | -10.3% | -2.3%
Clc1ccc2c(c1)C1OCCC1C(c1ccco1)N2 (stereo not drawn) | 65.7* | 26.4* | -16.4% | 31.6µM* | u | -21.7%
CCN/N=C(\Cc1nc2ccccc2[nH]1)c1ccccc1 | 58.5 | 20.0* | -1.1% | -6.8% | -1.9% | 1.4%
CC1(C)CO[C@@H](CC(=O)O)CN1 | x | x | x | x | x | -1.2%
Cn1cccc1C(=O)N1CCC[C@@]2(CCN(C(=O)Nc3cccc(F)c3)C2)C1 | x | x | 4.2% | x | x | 0.0%
COc1ncc2nc(CCc3ccccc3)c(=O)n(CCC#N)c2n1 | x | x | 4.9% | x | x | 0.0%
CCOC(=O)c1cc(-c2ccccc2)n(CCC(=O)Nc2ccc(C(F)(F)F)cc2)c1C | x | x | x | 6.8% | x | 7.5%
CCc1c(C)sc2c1CCN(Cc1cccc(OC)c1)C2c1ccccc1 (stereo not drawn) | x | x | x | 31.3% | x | 0.0%
O=C(Nc1ccc(NC(=O)C2CC2)nc1)c1cnccn1 | 8.0 | 0.9 | -6.6% | 2.5% | -11.7% | -2.6%
Fc1ccc(/C=N/Nc2ncnc3nc[nH]c23)cc1F | 98.5* | 72.9* | -0.5% | 2.0% | -26.9% | 1.8%
COc1cc(C(C(=O)NC2CCCC2)N(CCO)C(=O)Cn2nnc(-c3ccc(C)o3)n2)ccc1O (stereo not drawn) | 10.0 | -4.3 | 4.2% | 44.7µM* | -1.2% | -2.3%
CN(Cc1ccccc1)C(=O)c1ccc(CSc2nc3cccnc3n2Cc2ccccc2)cc1 | x | x | x | 4.4% | x | 0.4%
CCCCCN(C(=O)NC(=O)Nc1ccc(C)cc1)S(=O)(=O)c1ccccc1 | 2.9 | 19.8* | 3.2% | -20.8% | 0.9% | -1.4%
O=C(O)c1ccc(-c2sc(Nc3ccccc3)n[n+]2-c2ccccc2)cc1 | 25.9 | 20.0* | -23.7% | -14.5% | 2.3% | -4.5%
